± gives the standard deviation.
system: MILI (PIWIL2) piRISC loaded with piRNA #1 (26 nt); test: pre-steady-state target cleavage rate (min^-1); guide: piRNA #1 5'p-UGAGGUAGUAGGUUGUAUAGUAUCCA; MIWI and MILI are mouse PIWI proteins and EfPiwi is from a freshwater sponge; tags in brackets are library labels; higher = faster piRNA-guided slicing of the target; details: auxiliary factor: 500 nM mouse GTSF1
How it was run: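 A burst-and-steady-state fit was used to obtain the pre-steady-state cleavage rate. The input data were sequencing reads of uncleaved targets, normalised to depth and to weakly complementary targets, from a […] transcribed, DNA-blocked target RNA library mixed with 1 nM active affinity-purified piRISC holding one synthetic guide, with or without 500 nM GTSF1 partner protein, in HEPES–potassium acetate buffer at 33 °C for 0–8 or 0–960 min. Three trials were pooled and k3 was capped at 0.0001 min^-1.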
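Also: 1 nM active piRISC with 0.1 nM target library at 33 °C single turnover.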

| Sequence | pre-steady-state target cleavage rate |
| --- | --- |
| GGAGACCAUACAAUACAACCUACUACCACA | 0.177 ± 0.022 |
| GGAGACGAUACUAUUGAACCUACUACCUCA | 0.157 ± 0.016 |
| GGAGAGGAUACUAUACUACCUACUACGUCA | 0.0806 ± 0.01 |
| GGAGACCUAAGUAUAGAACCUACUACCUCA | 0.0747 ± 0.013 |
| GGAGACCUAUCUAUAGAACCUACUACCUGA | 0.00618 ± 0.0029 |
| GGAGACCUAACUAAACAACCUACUACCACA | 0.139 ± 0.027 |
| GGAGACCUAUCUAUACAACCUACUACACUCA | 0.179 ± 0.022 |
| GGAGAGGAUACAAUUCAACCUACUACCUCA | 0.174 ± 0.012 |
| GGAGACCUAUGAUAACAACCUACUACCGUCA | 0.00366 ± 0.0026 |
| GGAGACCUUACUAUACAACCUACAUGGAGA [g8:g22:cont:t1A] | 0.00299 ± 0.0029 |
| GGAGACCUAUGUAUACAAGCUACUACCUGA | 0.0868 ± 0.015 |
| GGAGACCUAUCUAUAGAACGUACUACCUCA | 0.00596 ± 0.0017 |
| GGAGACCAUUGUAUACAACCUACUACCUCA | 0.0325 ± 0.0067 |
| GGAGACCUAUGUAUACAACGUACUACCUGA | 0.00357 ± 0.0021 |
| GGAGACCUUACUAUACAACCUACUUCCACA | 0.0518 ± 0.013 |
| GGAGACCUAACUAAACAAGCUACUACCUCA | 0.15 ± 0.02 |
| GGAGACCUAUGAUAUGAACCUAGCUACCUCA | < 0.0001 |
| GGAGACGAUACUAUACAACCUACAACCACA | 0.0888 ± 0.035 |
| GGAGAGGAUAGAAUACAACCUACUACCUCA | 0.096 ± 0.01 |
| GGAGAGGAUACUAUUCUACCUACUACCUCA | 0.179 ± 0.013 |

| Sequence | pre-steady-state target cleavage rate |
| --- | --- |
| GGAGACCAUACUAAACAACCUACUUCCUCA | 0.068 ± 0.011 |
| GGAGACCUAUGUAUACAACCUACUACCUCC [g2:g19:cont:t1C] | 0.0539 ± 0.0077 |
| GGAGUGGAUACUAUACAACCUACAUACCUCA | 0.109 ± 0.011 |
| GGAGACCUAUCUAUACUACCUACUUCCUCA | 0.0634 ± 0.01 |
| GGAGACCUAUGAAUACUACCUACUAGCUCA | 0.00378 ± 0.0025 |
| GGAGACCAUACUAUUGAACCUACUACCUCA | 0.153 ± 0.013 |
| GGAGACCUAUGUAUACAACAUACUACCUCA | 0.0179 ± 0.0028 |
| GGAGACCAUACAAUACAAGCUACUACCUCA | 0.205 ± 0.016 |
| GGAGACCUAUGUAUACAACCUACUACCCA | 0.0226 ± 0.0055 |
| GGAGACCUAUGAUUACAACCUACUACCUAA | 0.00444 ± 0.003 |
| GGAGAGGAUACUUUACUACCUACUACCUCA | 0.161 ± 0.011 |
| GGAGACCUAUCUAUACAAGCUACUACCUCA | 0.193 ± 0.017 |
| GGAGACCUUACUAUACAACCUACUACGACA | 0.119 ± 0.021 |
| GGAGACCUAAGUAUACAAGCUACUACCUCA | 0.124 ± 0.011 |
| GGAGACCUAACUUUACAACCUACUACGUCA | 0.0224 ± 0.01 |
| GGAGACCUAUGAUAAAACCUACUACCUCA | 0.00798 ± 0.0023 |
| GGAGACCUAUGAUAUGAACGAACUACCUCA | < 0.0001 |
| GGAGUGGAUACUAAUGAACCUACUACCUCA | 0.0477 ± 0.0065 |
| GGAGACCUAUGUAUACAACCUACAAGCUCA | 0.0033 ± 0.0026 |
| GGAGACCUAUCUAAACAACGUACUACCUCA | 0.00647 ± 0.0027 |

From the supplement of paper PMC10338343
